# Source: PubChem BioAssay (NCI)
# Several values for one entry are separate records, joined by “and”; a condition that tells them apart may be missing. Equal entries are not always repeated. The panel holds about 83,000 compounds, 20% with a hit somewhere; the sample as a whole holds those more often.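 Assay: single dose, 48 h. Readout: percent growth (0 = no net growth; negative = cell death). Active: <10.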 Activity calls are given as the source filed them.
# System: M14 melanoma
# Assay: NCI-60 one-dose screen, 48 h (100 = growth as untreated, 0 = no growth, -100 = all killed)
# Settings: 10 µM unless noted
row,SMILES,growth
1,CN(C)CCCn1c2c(c3ccc(N4CCNCC4)cc3c1=O)C(=O)c1ccccc1-2,19.4% (inactive)
2,C=CCOc1ccc(/C=C2\SC(=S)N(CCc3ccc(O)cc3)C2=O)cc1,103% (inactive)
3,CCOC(=O)C1=C(C)N=C2SC=C(c3ccc(F)cc3)N2[C@H]1c1cn(-c2ccccc2)nc1-c1ccc(Cl)cc1,98.6% (inactive)
4,COc1ccc(/C=N/NC(=O)CN2CCN(c3cc4c(cc3F)c(=O)c(C(=O)O)cn4C3CC3)CC2)cc1O,101% (inactive)
5,COc1cccc(C2C(C#N)=C(N)Oc3cc(OCCCCCC[P+](c4ccccc4)(c4ccccc4)c4ccccc4)ccc32)c1 (stereo not given),-49.7% (active)
6,Cc1nn(-c2nc(-c3cc4ccccc4oc3=O)cs2)c(C)c1N=Nc1ccccc1,110% (inactive)
7,Cn1cc2c(=O)nc3c(-c4nc5ccccc5[nH]4)n[nH]n3c2n1,75.8% (inactive)
8,O=C1c2cccc3cccc(c23)C(=O)N1N1C(=O)c2cccc3c(N4CCNCC4)ccc(c23)C1=O,96.6% (inactive)
9,Cc1nc2sc(C(=O)Nc3cccc4ncccc34)c(N)c2cc1C(C)O (stereo not given),62% (inactive)
10,CCOC(=O)c1nc2c3ccccc3cnn2c1C(=O)c1ccc(OC)cc1,101% (inactive)
11,O=C1/C(=C/c2ccccc2[N+](=O)[O-])Cc2ccccc21,42.7% (inactive) and 57.8% (inactive)
12,COc1cc(/C=C2/C=C(c3ccc(C(C)(C)C)cc3)N(CCc3ccc(S(N)(=O)=O)cc3)C2=O)cc(OC)c1OC,36.5% (inactive)
13,COC(=O)N/N=C/c1c[n+]([O-])c2ccccc2[n+]1[O-],106% (inactive)
14,Cc1nc(-n2[nH]c(=O)ccc2=O)sc1N=Nc1ccccc1,97.7% (inactive)
15,CC1(Cc2ccccc2)CC2=C(C(=O)O1)C(c1ccccc1)NC(=O)N2 (stereo not given),98% (inactive)
16,Cc1ccc(/C=C/c2c(C(=O)/C=C/c3ccccc3)c(C)nc3ccccc23)cc1,17.6% (inactive)
17,CC1=C2[C@@H](CC1)[C@]1(C)O[C@@](C3CC3)(C[C@H]1OC(=O)CO)[C@H]2OC(=O)/C=C/c1ccccc1,96.4% (inactive)
18,COc1ccc(S(=O)(=O)Nc2cc(Sc3cccc4cccnc34)c(O)c3ccccc23)cc1,-13.4% (active)
19,CCN(CC)CCCN1C(=O)c2c(c(C)c3c(oc4cc(OC)ccc43)c2C)C1=O,108% (inactive)
20,CN1Cn2c(ccc2C(F)(F)F)C(=O)CS1(=O)=O,104% (inactive)
21,O=c1cc(N/N=C/c2ccc(F)cc2)c2cc(Cl)ccc2[nH]1,81.2% (inactive)
22,Cc1cccc(-c2nnc(SCC(=O)Nc3ncc(Cc4ccccc4)s3)n2N2C(=O)CSC2=S)c1,51.1% (inactive)
23,COc1ccc(/C(C)=C(\c2ccc(OCCN3CCCCCC3)cc2)c2ccc(OC(=O)C3CCCCC3)cc2)cc1,-70.4% (active)
24,COc1ccc2c(c1)c(C(=O)c1nc(-c3cn(C)c4ccccc34)no1)cn2C,104% (inactive)
25,CCOC(=O)c1nnn(Cc2cc(=O)oc3c2ccc2ccccc23)c1C,98.1% (inactive)
